For 40 compounds, growth results are on record in PubChem BioAssay (NCI).

About 83,000 compounds went through this panel and 20% of them were active in at least one assay; those are over-represented in the sample as a whole.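 In brief: 96-well plates, 48 h treatment, single concentration, percent growth endpoint.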 A number with no mark means an inactive call. The source made the active and inactive calls.

The test system of this test is SW-620 colon. Briefly: NCI-60 one-dose screen, 48 h (100 = growth as untreated, 0 = no growth, -100 = all killed). The note with it: 10 µM. The protocol: Growth inhibition of the SW-620 human tumor cell line is measured as a screen for anti-cancer activity. Cells are grown in 96 well plates and exposed to the test compound for 48 hours. Compounds are tested at a single concentration, which is 10^-5 M for most compounds. The reported endpoint is percent growth (GI% or GIPRCNT), where numbers from 0 - 100% represent growth inhibition, and numbers from -100% - 0 represent cell death. For example, a value of 40 represents 60% growth inhibition. A value of 0 means no net growth occurred over the course of the experiment. A value of -40 indicates 40% of cells at the beginning of the experiment died by the end of the experiment. A value of -100 means all cells are dead at the end of the experiment.
NCI-60 Human Tumor Cell Lines Screen was performed using the standard one-dose NCI protocol, which is described in more detail at https://dtp.cancer.gov/discovery_development/nci-60/default.htm.
Compounds with GIPRCNT values below 10 were considered active. Activity score was based on GIPRCNT using the following formula: […]
Score is 0 for GIPRCNT values of 100 or above, 50 for GIPRCNT values of 0, and 100 for GIPRCNT values of -100.
Consider `COc1ccc(C2=Cn3c(CCC(=O)c4nc5ccccc5[nH]4)nnc3SC2)cc1`, for which the growth is 129%.
The figure for `COc1cc(/C=C2\CCCC3=C2N=C2SC(C)=CN2C3c2cc(OC)c(OC)c(OC)c2)cc(OC)c1OC` (stereo not given) is -0.154% (active); for `N#Cc1ccc(C(=O)CSc2nccc(Nc3ccc(C(=O)O)cc3)n2)cc1` it is 104%; for `O=C(Nc1cccc2c1CCCC2)c1cc2ccccc2cc1O` it is 51.4%.
The figure for `CN(C)CCOc1ccccc1NC1=C(Cl)C(=O)C(Nc2ccccc2OCCN(C)C)=C(Cl)C1=O` is -50% (active).
Turning to `C=CCn1c(SCC(=O)Nc2ccc(C(=O)/C=C/c3cc(OC)c(OC)c(OC)c3)cc2)nnc1-c1cc(-c2ccc(Cl)cc2)nc2ccccc12`, the growth is 90.7%.
For `CCOC(=O)c1cc(C(=O)c2cc(OC)c(OC)c(OC)c2)n2nc(C)ccc12`, the growth was 26.7%.
In the case of `O=c1oc2c(cc1-c1ccc(F)cc1)C(O)Oc1ccccc1-2` (stereo not given), the growth is 45.4%.
Turning to `Brc1ccc2c(c1)-c1ccccc1C1=NCCN12`, the growth was -34.3% (active).
The same measure for `O=C(CN1CCN(C(=O)c2ccccc2)CC1)Nc1ccccc1SCc1ccccc1`: 98.5%; for `CCC(c1ccc(OC)cc1)C(CC)c1ccc(O)c(CN2CCN(C)CC2)c1` (stereo not given): 16.6%; for `CC1C(=NC(=O)c2cnccn2)C(C)C(c2ccc(Cl)cc2)NC1c1ccncc1` (stereo not given): 111%.
The same measure for `Clc1ccc(/C=C2\CCCC3C2=Nc2ccccc2NC3c2ccc(Cl)cc2)cc1` (stereo not given): 41.5%; for `NC1=NC(c2ccccc2)C2=C(N1)/C(=C/c1ccccc1)CCC2` (stereo not given): 72.8%; for `c1ccc2c(c1)Cc1ccccc1N2CCN1CCCCC1`: 89.1%.
As to `O=C1/C=C/[C@@H](O)[C@@H]2C[C@@H](O)C[C@H]2/C=C/CCC[C@@H](C(F)(F)F)O1`, the growth is 93.9%.
Turning to `C1CN(CC2CCC(CN3CCOCC3)O2)CCO1` (stereo not given), the growth is 92.2%.
Consider `CCOC(=O)c1sc2ncnc(Nc3ccc4c(cnn4C(=O)Nc4ccccc4)c3)c2c1C`, for which the growth was 50%.
Regarding `O=C(Nc1ccc(OS(=O)(=O)c2ccccc2)cc1)C1CCCCC1`, the growth was 102%.
With `CC1=NN(C(=O)c2nn(-c3ccc(Cl)cc3)cc2O)C(=O)C1`, the growth is 46.3%.
In the case of `COc1cc(CNC(=O)C2CSC3(C)c4ccccc4C(=O)N23)cc(OC)c1OC` (stereo not given), the growth was 101%.
The figure for `Cc1cccc(N=Cc2ccccc2O)c1C` is 112%.
As for `CCOC(=O)/C(=C(\C)N)C1CC(=O)NC1=O` (stereo not given), the growth was 96.8%.
The same measure for `CCn1c(CSc2nc3ccccc3c(=O)n2CCc2ccccc2)n[nH]c1=S`: 97.5%; for `COc1cc2c3c(n([C@H]4CCOC4)c(=O)c2cc1OC)-c1cc2c(cc1C3=O)OCO2`: 46.2%; for `CCCc1cn(CC(=O)Nc2nc3ccccc3s2)nn1`: 99.9%.
The same measure for `N=C1S/C(=C/c2ccc(-c3ccc4c(c3)C(=O)NC4=O)o2)C(=O)N1c1ccc(Br)cc1`: 48.5%.
The same measure for `COc1ccccc1-n1c(-c2sc(NC(C)=O)nc2C)n[nH]c1=S`: 108%; for `CC(C)(C)c1ccc(S(=O)(=O)N[C@H]2CC[C@H]3[C@@H]4CCc5cc(O)c([N+](=O)[O-])cc5[C@H]4CC[C@]23C)cc1`: 89.9%; for `O=S(=O)(O)c1cccc(Nc2ccc3ccccc3c2)c1`: 93.2%.
As to `CCN(CC)CCOc1cccc2c1C(=O)c1cccc(OCCN(CC)CC)c1C2=O`, the growth is 20.8%.
The figure for `O=C(CN(C1CCCCC1)C1CCCCC1)Nc1ccc(S(=O)(=O)c2ccc(NC(=O)CN(C3CCCCC3)C3CCCCC3)cc2)cc1` is -48.4% (active).
The same measure for `COc1ccc(/C=c2\sc3n(c2=O)C(c2cc(OC)c(OC)c(OC)c2)C=C(c2ccc(OC)c(OC)c2)N=3)cc1OC` (stereo not given): 109%; for `C=CCN(CC=C)C(=O)[C@H](CC)[C@@H]1CC[C@@H](C)[C@@H]([C@H](C)[C@@H](O)[C@@H](C)C(=O)[C@H](CC)C2O[C@]3(C=C[C@@H](O)[C@]4(CC[C@@](C)([C@H]5CC[C@](O)(CC)[C@H](C)O5)O4)O3)[C@H](C)C[C@@H]2C)O1` (stereo not given in full): 12.3%.
The figure for `O=C1/C=C/[C@@H](O)[C@@H]2C[C@@H](O)C[C@H]2/C=C/CCC[C@H](CCc2ccc(NC(=S)Nc3ccc4c(c3)C(=O)OC43c4ccc(O)cc4Oc4cc(O)ccc43)cc2)O1` is 3.26% (active); for `COc1cc(-c2ccc(N=Nc3ccc4c(S(=O)(=O)O)ccc(N)c4c3O)c(OC)c2)ccc1N=Nc1ccc2c(S(=O)(=O)O)ccc(N)c2c1O` it is 109%; for `COc1ccc(/C(C#N)=C/c2ccccc2OC)cc1` it is 22.8%.
As for `CN(C)CCCOc1cccc(NC2=C(Cl)C(=O)C(Nc3cccc(OCCCN(C)C)c3)=C(Cl)C2=O)c1`, the growth was -61.2% (active).
Turning to `Cc1ccc(NC(=O)N2CCCCC2)cc1[N+](=O)[O-]`, the growth is 73.3%.
As to `O=C(COc1cccc(/C=C2\CSc3ccccc3C2=O)c1)c1ccc(Cl)cc1`, the growth is -100% (active).
